# Inconclusive results are not listed. Unmarked numbers belong to inactive results. Active and inactive are the calls of the source. The call rests on the fitted dose curve; in most records, active means well fitted cell-killing curve with a large enough effect; inconclusive means small, poorly fitted or top-dose-only effect, or effect the other way; inactive means no such curve, though single readings can be large or run the other way. Starred links: 1 amine or outer side, 2 acyl side, 3 side chain; linkers in the order of their positions; H or OH if unused. Positions of bridges follow the written chain, without caps; N, C: chain ends. Non-standard residues stand in square brackets, D forms with d. Residues, ends and D or L forms follow the SMILES beside them. Chains are numbered I, II in the order given. Actinocin(9to1) = Cc1c2oc3c(C)ccc(C(=O)[*:1])c3nc-2c(C(=O)[*:2])c(N)c1=O; NMeV = CN[CH](C(=O)O)C(C)C; Sar = CNCC(=O)O
# Experiment: Quantitative High-Throughput drug screen in 47 multiple myeloma cell lines against the NCATS MIPE library collection: Delta47_JCRB cell viability assay (AID 1918925; further: nearly all actives have a fitted effect of over 45% in size)
# Conditions: Delta47 myeloma viability, CellTiter-Glo ATP, 48 h; series mostly up to 45.8 µM; viability (% of DMSO): at the top concentration
# Excerpt: PI: Beverly A. Mock Ph.D.
# Laboratory of Cancer Biology and Genetics,
# Center for Cancer Research, National Cancer Institute,
# National Institute of Health, Bethesda, Maryland
# Drug resistance and disease progression are common in multiple myeloma (MM) patients, underscoring the need for new therapeutic combinations. […] We hypothesized that effective combinations would reduce MYC expression and enhance p16 activity. […] These preclinical data identify potentially useful drug combinations for evaluation in drug-resistant MM and reveal potential mechanisms of combined drug sensitivity.
# Described herein is the primary MIPE qHTS used to cherrypick compounds. Validated compounds were then further tested for potential synergistic activiy.
# [1] Peat TJ, Gaikwad SM, Dubois W, Gyabaah-Kessie N, Zhang S, Gorjifard S, Phyo Z, Andres M, Hughitt VK, Simpson RM, Miller MA, Girvin AT, Taylor A, Williams D, D'Antonio N, Zhang Y, Rajagopalan A, Flietner E, Wilson K, Zhang X, Shinn P, Klumpp-Thomas C, McKnight C, Itkin Z, Chen L, Kazandijian D, Zhang J, Michalowski AM, Simmons JK, Keats J, Thomas CJ, Mock BA. Drug combinations identified by high-throughput screening promote cell cycle transition and upregulate Smad pathways in myeloma. Cancer Lett. 2023 Aug 1;568:216284. doi: 10.1016/j.canlet.2023.216284. Epub 2023 Jun 24. PMID: 37356470; PMCID: PMC10408729.
# SEQUENCE No. (e.g., 1, 2, 3, etc.); […] (e.g., Cells, Incubation, Reagent, etc.); VALUE and DESCRIPTION.
# 1; Cells; 5 uL; white, solid bottom 1536-well Greiner assay plate.
# 2; Compounds; 23 nL; Kalypsis pin tool (Wako USA) equipped with a 1536-well pin head to transfer to the assay plates.
# 3; Incubation; 48 hours; 37C incubation.
# 4; Reagent;5uL; CellTiter Glo (Promega).
# 5; Detector; 425V; Luminescence; Viewlux PerkinElmer.
# NOTES (numbers refer to Sequence numbers above)
# 1. The cell-based screening methods employed in this study were like those previously published. Briefly, the corresponding myeloma cell lines were screened in 1,536-well plates with 500 cells, 5-uL per well for inhibition of cell viability (assessed by measuring ATP levels with CellTiterGlo).
# 2. NCATS MIPE 4.0 library of approved and investigational drugs were added using the Kalypsis pin tool. Wells treated with DMSO only for 100% viability and media only wells for 0% viability were used as controls.
# 3. The assay plates were covered and incubated for 48 hours in a 37C, 5% CO2 incubator with controlled humidity.
# 4. After 48 hours, CellTilter-GloTM luminescent substrate mix (Promega) reagent was added to the assay plate and plates we incubated for 5 min at room temperature.
# 5. Signal was measured as median relative luminescence units on a ViewLux (PerkinElmer) multiplate reader.
# [1] Heske CM, Davis MI, Baumgart JT, Wilson K, Gormally MV, Chen L, Zhang X, Ceribelli M, Duveau DY, Guha R, Ferrer M, Arnaldez FI, Ji J, Tran HL, Zhang Y, Mendoza A, Helman LJ, Thomas CJ. Matrix Screen Identifies Synergistic Combination of PARP Inhibitors and Nicotinamide Phosphoribosyltransferase (NAMPT) Inhibitors in Ewing Sarcoma. Clin Cancer Res. 2017 Dec 1;23(23):7301-7311. doi: 10.1158/1078-0432.CCR-17-1121. Epub 2017 Sep 12. PMID: 28899971; PMCID: PMC6636827.
# Potency means the concentration at half of the fitted maximal effect.
SMILES,Potency,viability (% of DMSO)
Cc1cnc(NC(=O)Nc2cc(Br)c(C)cc2OC[C@@H]2CNCCO2)cn1,5.26 µM (active),
CC(C)[C@H](CO)Nc1nc(Nc2cccc(Cl)c2)c2ncn(C(C)C)c2n1,18.7 µM (active),
CC(C)(C)[N+]([O-])=Cc1ccc(S(=O)(=O)O)cc1S(=O)(=O)O,,107%
CC(C)(C)[C@H](NC(=O)c1ccc(N)c(Cl)c1)C(=O)N1CCC[C@@H]1C(=O)N[C@H](C#N)CC(=O)O,,119% [at 3.51 µM]
"Cc1c2oc3c(C)ccc(C(=O)NC4C(=O)NC(C(C)C)C(=O)N5CCCC5C(=O)N(C)CC(=O)N(C)C(C(C)C)C(=O)OC4C)c3nc-2c(C(=O)NC2C(=O)NC(C(C)C)C(=O)N3CCCC3C(=O)N(C)CC(=O)N(C)C(C(C)C)C(=O)OC2C)c(N)c1=O (stereo not given) (I: TVP[Sar][NMeV] / II: TVP[Sar][NMeV]; ester I:1-I:C, II:1-II:C; linker I:N-II:N via Actinocin(9to1); configuration not given here)",,1.1%
COc1cc(OC)c(NC(=O)Nc2cc(C)on2)cc1Cl,,115%
COC(=O)C=CC(=O)OC,1.32 µM (active),
C[C@H]1C[C@H]2[C@@H]3CCC4=CC(=O)C=C[C@]4(C)[C@@H]3C(=O)C[C@]2(C)[C@@]1(O)C(=O)CO,,83.7%
O=C(Nc1nnc(-c2ccco2)o1)c1cc(-c2ccccc2)nc2ccccc12,18.7 µM (active),
C[C@H]1[C@@H](OC(=O)CCC(=O)O)O[C@@H]2O[C@@]3(C)CC[C@@H]4[C@H](C)CC[C@@H]1[C@@]24OO3,5.26 µM (active),
O=C(NC1CC1)c1cccc(-c2ccc3c(NC(=O)C4CC4)n[nH]c3c2)c1,7.43 µM (active),
c1cc(CN2CCCNCCNCCCNCC2)ccc1CN1CCCNCCNCCCNCC1,,103%
C=C(C)[C@@H]1CC[C@]2(C(=O)O)CC[C@]3(C)[C@H](CC[C@@H]4[C@@]5(C)CC[C@H](O)C(C)(C)[C@@H]5CC[C@]43C)[C@@H]12,,98.1%
COc1cc2ncnc(Nc3cccc(Br)c3)c2cc1OC,1.48 µM (active),
COc1cc(C(=O)NC2CCN(C)CC2)ccc1Nc1ncc2c(n1)N(C1CCCC1)CCC(=O)N2C(C)C,14.8 µM (active),
CCC(C=C[C@@H]1OC(=O)C=C[C@H]1C)=C[C@H](C)CC=CC(C)=C[C@@H](C)C(=O)[C@@H](C)[C@H](O)[C@@H](C)CC(C)=CC(=O)O,0.022 µM (active),
CC(O)(C#Cc1ccc2c(c1)N(c1nc(N)ncc1Cl)CC2)c1nccs1 (stereo not given),2.09 µM (active),
COc1cc([C@@H]2c3cc4c(cc3[C@@H](O[C@@H]3O[C@@H]5CO[C@@H](c6cccs6)O[C@@H]5[C@H](O)[C@@H]3O)[C@H]3COC(=O)[C@H]23)OCO4)cc(OC)c1O,0.935 µM (active),
Cc1cnn(C)c1C(=O)Nc1cc(Nc2ccc3c(C=Cc4ccccn4)n[nH]c3c2)ccc1F,8.33 µM (active),
COc1cc2c(cc1OC)[C@@H]1C(=O)c3ccc4c(c3O[C@@H]1CO2)C=CC(C)(C)O4,0.0105 µM (active),

SMILES,Potency,viability (% of DMSO)
OCCN1C[C@H](O)[C@@H](O)[C@H](O)[C@@H]1CO,,125%
CN(C)CCN1C(=O)c2cccc3cc(N)cc(c23)C1=O,11.8 µM (active),
CN(C)c1ccc2cc(C(=O)N[C@@H](CCCN=C(N)CCl)C(=O)NCc3ccccc3)ccc2c1,18.7 µM (active),
CCc1cc(C(C)=NOCc2ccc(C3CCCCC3)c(C(F)(F)F)c2)ccc1CN1CC(C(=O)O)C1,20.9 µM (active),
C[N+]1(C)[C@@H]2C[C@@H](OC(=O)C(O)(c3cccs3)c3cccs3)C[C@H]1[C@@H]1O[C@@H]12,,138%
C[C@@H](Oc1ccc2[nH]nc(C=Cc3cnn(CCO)c3)c2c1)c1c(Cl)cncc1Cl,0.469 µM (active),
C=CC(=O)Nc1cc(NC(=O)c2ccc(C)c(NC(=O)c3ccno3)c2)cc(C(F)(F)F)c1,9.35 µM (active),
O=C1NC(=O)C(=Cc2ccc3nccc(-c4ccncc4)c3c2)S1,0.0332 µM (active),
N#Cc1ccc(COC[C@H]2O[C@@H](n3c(NCc4ccc(Cl)c(Cl)c4)nc4c(N)ncnc43)[C@@H](O)[C@@H]2O)cc1,16.6 µM (active),
N[C@H]1CN(c2c(F)cc3c(=O)c(C(=O)O)cn(C4C[C@@H]4F)c3c2Cl)CC12CC2 (stereo not given in full),,114%
C[C@H](NC(=O)C(C#N)=Cc1cccc(Br)n1)c1ccccc1,2.09 µM (active),
CC(C)(O)Cn1c(NC(=O)c2ccc(-c3cn[nH]c3)s2)nc2cc(CN3CCOCC3)ccc21,0.833 µM (active),
CN1CCCN(C(=O)c2cccc(-c3ccc(C=C4C(=O)Nc5ccc(Cl)cc54)o3)c2)CC1,20.9 µM (active),
CCCNC(=O)[C@H]1O[C@H]1C(=O)N[C@H](C(=O)N1CCC[C@@H]1C(=O)OC)C(C)CC (stereo not given in full),13.2 µM (active),
Nc1nc2c(c(=O)[nH]1)N(C=O)[C@H](CNc1ccc(C(=O)N[C@@H](CCC(=O)O)C(=O)O)cc1)CN2,,115%
CC(=O)O[C@H]1C[C@@H]2CC[C@H]3[C@H]4C[C@H]([N+]5(C)CCCCC5)[C@@H](OC(C)=O)[C@@]4(C)CC[C@@H]3[C@@]2(C)C[C@H]1[N+]1(C)CCCCC1,,110%
c1ccc(CNc2nc(NCc3ccccc3)c3ccccc3n2)cc1,7.43 µM (active),
OCC(O)C(O)C(O)CO (stereo not given),,84.4%
CCn1c(=O)c2c(nc(C=Cc3ccc(OC)c(OC)c3)n2C)n(CC)c1=O,,127%
C=CCNC1=C2C[C@@H](C)C[C@H](OC)[C@@H](O)[C@@H](C)C=C(C)[C@H](OC(N)=O)[C@@H](OC)C=CC=C(C)C(=O)NC(=CC1=O)C2=O,1.05 µM (active),

# — PubChem BioAssay (NCATS)
